About 83,000 compounds went through this panel and 20% of them were active in at least one assay; those are over-represented in the sample as a whole.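 Each cell line was grown in a 96-well plate and treated with one concentration of compound for 48 hours. Values below 10 were considered active.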 A number with no mark means an inactive call. The source made the active and inactive calls.
How the values were obtained:
Experiment in all cases: NCI-60 one-dose screen, 48 h (100 = growth as untreated, 0 = no growth, -100 = all killed)
Details in all cases: 10 µM unless noted
NCI-H23 lung = tested on: NCI-H23 lung
NCI-H226 lung = tested on: NCI-H226 lung
NCI-H322M lung = tested on: NCI-H322M lung
HOP-62 NSCLC = tested on: HOP-62 NSCLC
NCI-H460 lung = tested on: NCI-H460 lung
HOP-92 NSCLC = tested on: HOP-92 NSCLC
NCI-H522 lung = tested on: NCI-H522 lung
A549/ATCC NSCLC = tested on: A549/ATCC NSCLC
786-0 renal = tested on: 786-0 renal
COLO 205 colon = tested on: COLO 205 colon

SMILES	growth (NCI-H23 lung) [%]	growth (NCI-H226 lung) [%]	growth (NCI-H322M lung) [%]	growth (HOP-62 NSCLC) [%]	growth (NCI-H460 lung)	growth (HOP-92 NSCLC)	growth (NCI-H522 lung)	growth (A549/ATCC NSCLC) [%]	growth (786-0 renal)	growth (COLO 205 colon)
O=c1[nH]nc(-c2ccc(Br)cc2)c2sc(NC(=S)Nc3ccc(Cl)cc3)nc12	84.1	94.4	95.3	104	102%	92.7%	94.1%	102	102%	124%
COc1ccc(Nc2cc(NC(=O)CNc3cc(OC)c(Cl)c(OC)c3Cl)ncn2)cc1	90.2	68.5	88	83.1	89.3%	74.3%	65.5%	71.1	88.1%	89.5%
COc1ccc(-n2nc(C(=O)NCC(=O)O)nc2-c2ccccc2)cc1	107	105	98.1	108	116%	97.1%	82.5%	97.8	102%	124%
CCCCCCC/C=C/[C@H]1O[C@]23C(=O)C[C@@]4(C[C@@H](OC5OC(CO)C(O)C(O)C5O)C[C@@H]4[C@H]2C=C1C)OC3=O (stereo partly drawn)	40.8	65.2	56.2	17.3	49%	59%	-44.7% (active)	62.2	5.03% (active)	35.9%
COc1cc(/C=C/CO)cc(OC)c1O[C@@H]1O[C@H](CO)[C@@H](O)[C@H](O)[C@H]1O	102	86.2	107	94.2	103%	94%	94.8%	91.7	96.7%	107%
NCCN1CCNCC1	94.6	89.6	116	103	108%		91.4%	102	101%	122%
C#Cc1cccc(Nc2ncnc3ccc(NC(=O)c4ccccc4)cc23)c1	86.9	85.9	21.7	102	76.8%	65%	53.5%	70.9	76.7%	99.7%
CC(C)(C#N)c1cc(F)cc(C(=O)Nc2cc(Nc3ncccc3-c3ncnc4nc[nH]c34)ccc2F)c1	16.8	41.3	53.3	44.9	30.5%	-0.389% (active)	7.73% (active)	42.1	63%	6.56% (active)
O=C(Nc1ccc2ncnc(Nc3cccc(C(F)(F)F)c3)c2c1)c1cccs1	30.2	67.6	40.7	58.4	22.5%	67.6%	33.8%	32.4	57%	24.1%
CC(C)NS(=O)(=O)c1cccc(-c2ccc3c(=O)n(CCCN)c4c(c3c2)C(=O)c2ccccc2-4)c1	93.4	93.4	115	91.9	102%	105%	85.3%	102	98%	106%
O=C(NCc1ccccc1)c1ccc2c(c1)NC(=O)[C@@H]1CCCN21	90.6	103	92.8	103	94.7%	102%	91.3%	106	95.9%	110%
Cc1cccc2nc3c(n12)C(=O)C(=O)c1ccccc1-3	39.6	80	90	26	37.3%	92.6%	43.8%	61.2	106%	98.3%
Nc1c(C(=O)c2ccccc2)sc2nc(-c3cc4ccccc4o3)cc(-c3ccc(Cl)cc3)c12	89.9	112	87	102	103%	-6.31% (active)	84.7%	106	107%	99.4%
COc1ccc2[nH]c(-c3ccccc3)c(C=C(C#N)C#N)c2c1	23.4	55.1	59.1	37.4	15.3%	-7.8% (active)	-18.4% (active)	37	33.9%	38.2%
COc1ccc(Sc2[nH]c(C(C)=O)c3ccccc23)cc1	82.6	69.8	76.7	83.7	20.4%	65.8%	-7.2% (active)	23	92.2%	-31.2% (active)
C[C@@H]1C(=O)[C@@H]2C[C@@H](O)[C@@H](O)C[C@]2(C)[C@H]2CC[C@@]3(C)C(=C12)CC[C@@H]3[C@@](C)(O)[C@H](O)CCC(C)(C)O	103	99.5	95.2	91	105%	97.5%	89%	92.8	100%	117%
O=c1c2ccccc2oc2ccc(OCCCCCN3CCCCCC3)cc12	72	91.4	85.9	92.5	78.9%	94.1%	69.9%	71.9	78.5%	43.6%
Cc1nccc2c3ccc(OCc4cn(-c5ccccc5)nn4)cc3n(CCCc3ccccc3)c12	80.8	85.7	75.6	78.2	59.2%		57.5%	52.2	80%	50.7%
Cc1ccc(CS/C(=C\c2ccc([N+](=O)[O-])cc2)C(=O)c2ccc(F)cc2)cc1	57.2	67	103	83.4	82.3%	96.2%	-5.69% (active)	85	76.9%	54.2%
CC(=O)c1c(OCC#N)ccc2c(C)cc(=O)oc12	109	112	113	94.7	103%	108%	77.3%	99.9	106%	104%
CCSc1ccc(C2C(Br)C(=O)N2c2cc(OC)c(OC)c(OC)c2)cc1 (stereo not drawn)	25.2	50.2	50.5	30	10.1%	28.2%	7.68% (active)	18.2	8.1% (active)	-38.5% (active)
C=C1C(=O)O[C@H]2[C@H]1CC/C(C=Nc1c(N)cc(C(F)(F)F)cc1Br)=C\CC[C@@]1(C)O[C@@H]21	30	38.3	77.8	52	26.7%	-15.5% (active)	-68% (active)	58	-41.8% (active)	-52.1% (active)
CCCCn1c(=O)c(/C=C/C(=O)/C=C/c2ccc(OC)cc2)cc2cc(Cl)ccc21	48.6	70	72.7	102	20.7%	102%	56.3%	51.1	28.4%	88.3%
CC[C@H](Nc1ncnc2nc[nH]c12)c1nc2cccc(CC(=O)c3ccc(C(=O)NO)cc3)c2c(=O)n1-c1ccccc1	94.1	84.9	90.4	83.2	89.9%	72.6%	51.4%	88.4	98.9%	95.4%
COc1ccc(/C=C/C(=O)c2ccc(NC(=O)CSc3nnc(-c4ccc(OC)c(OC)c4)n3-c3ccccc3)cc2)cc1	21.3	80.7	99.1	48.5	91.3%	52.7%	-60.9% (active)	80	-67% (active)	26.7%
O=CN1N=C(c2ccc(F)cc2)CC1c1cccc(Nc2ccnc3cc(C(F)(F)F)ccc23)c1 (stereo not drawn)	42.5	60.3	85.1	60.8	46.7%	67.4%	45.6%	61	76.1%	32.3%
COc1ccc(N(C)c2nc(Cl)nc3ccn(C)c23)cc1	27	30.3	49	17.7	2.4% (active)	5.65% (active)	-36% (active)	10.7	12.6%	-71.1% (active)

Source: PubChem BioAssay (NCI)
